Measured values published in PubChem BioAssay (Tox21).
Records with an inconclusive call do not appear. Calls of active or inactive are those of the source. Unless noted, calls come from the whole dose curve; as a rule, active = well fitted curve in the direction sought with a large enough effect in the repeat runs; inconclusive = weak or mixed curves; inactive = no such curve, though single readings can be large; an effect the other way counts as inactive or inconclusive.

What was measured:
[1] = qHTS assay to identify small molecule antagonists of the thyroid receptor (TR) signaling pathway - cell viability counter screen (AID 743064); note: nearly all actives have a fitted effect of over 50% in size
Procedure, shortened: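 Compounds were tested on GH3.TRE-Luc cells in the presence of T3 at 1 nM final. Following 23.5 h at 37 °C, cell viability was quantified by CellTiter-Fluor.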

[2] = qHTS assay to identify small molecule antagonists of the thyroid receptor (TR) signaling pathway (AID 743065); note: series mostly up to about 70 µM; nearly all actives have a fitted effect of over 55% in size
Procedure, shortened: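 GH3.TRE-Luc rat pituitary cells carrying two TR response elements driving luciferase were plated for 4 h, given compound plus 1 nM T3 (final), and incubated 23.5 h at 37 C. ONE-Glo luminescence measured reporter inhibition; CellTiter-Fluor fluorescence tracked cytotoxicity.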

[3] = tested on: thyroid hormone receptor (rat, GH3 cells); test: qHTS assay to identify small molecule agonists of the thyroid receptor (TR) signaling pathway (AID 743066; calls by dose curve)
[4] = qHTS assay to identify small molecule antagonists of the estrogen receptor alpha (ER-alpha) signaling pathway - cell viability counter screen (AID 743074; calls by dose curve;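 note: HEK293 cells carrying ER-alpha-UAS-bla reporter stimulated with 17beta-estradiol; nearly all actives have a fitted effect of over 45% in size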)
[5] = qHTS assay to identify small molecule antagonists of the estrogen receptor alpha (ER-alpha) signaling pathway using the BG1 cell line - cell viability counter screen (AID 743081);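 note: compound given together with 17beta-estradiol as the ER stimulus; series mostly up to about 70 µM; nearly all actives have a fitted effect of over 45% in size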
Aromatase (Homo sapiens) = Aromatase (Homo sapiens) (UniProt P11511); test: qHTS assay to identify aromatase inhibitors (AID 743083); note: series mostly up to about 70 µM; nearly all actives have a fitted effect of over 55% in size
[6] = qHTS assay to identify aromatase inhibitors - cell viability counter screen (AID 743084);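 note: cells stimulated with testosterone during compound exposure; nearly all actives have a fitted effect of over 55% in size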
[7] = target: Aryl hydrocarbon receptor (Homo sapiens) (UniProt P35869); test: qHTS assay to identify small molecule that activate the aryl hydrocarbon receptor (AhR) signaling pathway (AID 743085);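 note: HG2L7.5c1 human HepG2 liver cells with stably integrated DRE-driven firefly reporter; series mostly up to about 70 µM; nearly all actives have a fitted effect of over 15% in size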
Procedure, shortened: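 24 h compound exposure, 37C, HepG2-derived HG2L7.5c1 cells with DRE-responsive luciferase. Readouts: fluorescence viability, then luminescence at room temperature after 30 min.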

[8] = target: Peroxisome proliferator-activated receptor gamma (Homo sapiens) (UniProt P37231); test: qHTS assay to identify small molecule antagonists of the peroxisome proliferator-activated receptor gamma (PPARg) signaling pathway (AID 743191; calls by dose curve; note: series mostly up to about 63 µM; nearly all actives have a fitted effect of over 30% in size)
Procedure, shortened: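 GeneBLAzer PPARg UAS-bla HEK293H cells carrying a UAS-driven beta-lactamase reporter were plated at 3000 cells/well, preincubated 5 h at 37C, then given compound for 17 h at 37C; LiveBLAzer B/G FRET substrate was read after 1 h at room temperature.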

[9] = qHTS assay to identify small molecule antagonists of the peroxisome proliferator-activated receptor gamma (PPARg) signaling pathway - cell viability counter screen (AID 743194); note: nearly all actives have a fitted effect of over 55% in size
Procedure, shortened: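 PPARg-UAS-bla HEK293H cells were plated, rested 5 h at 37 C, then treated with compounds plus rosiglitazone (50 nM final) for 17 h at 37 C; viability was then read by CellTiter-Glo luminescence after 30 min at room temperature.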

[10] = qHTS assay for small molecule agonists of the antioxidant response element (ARE) signaling pathway (AID 743202; active = well fitted activation curve with a large enough effect in the signal ratio in the repeat runs, not every such curve was filed as active; the % refers to the signal ratio)
Procedure, shortened: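 Read-out: LiveBLAzer B/G FRET substrate fluorescence after 2 h at room temperature, following 16 h compound treatment at 37 C of HepG2 cells carrying an ARE-driven beta-lactamase reporter.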

[11] = qHTS assay for small molecule agonists of the antioxidant response element (ARE) signaling pathway - cell viability counter screen (AID 743203; calls by dose curve; note: nearly all actives have a fitted effect of over 55% in size)
Procedure, shortened: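 Seeded at 2,000 cells/well, ARE-bla HepG2 cells were incubated 5 hrs before compound addition. After 16 hrs of treatment at 37C with 5% CO2, CellTiter-Glo reagent was added and luminescence read 30 min later.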

[12] = qHTS assay for small molecule activators of the heat shock response signaling pathway - cell viability counter screen (AID 743209); note: nearly all actives have a fitted effect of over 50% in size
Procedure, shortened: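 First, HSE-bla HeLa cells were seeded at 1500 cells/well and kept overnight at 37 C. Next, compounds were pinned in and incubated 5 h. After the FRET substrate step, CellTiter-Glo was added and luminescence read 30 min later.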

[13] = qHTS assay for small molecule activators of the heat shock response signaling pathway (AID 743210; active = well fitted activation curve with a large enough effect in the signal ratio in the repeat runs, with a control signal flat, not every such curve was filed as active; the % refers to the signal ratio; note: series mostly up to about 63 µM)
Procedure, shortened: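 HSE-bla HeLa cells (beta-lactamase reporter under heat shock response elements) were exposed to compounds for 5 h at 37 C, then loaded with LiveBLAzer B/G FRET substrate for 2.5 h at room temperature before fluorescence reading.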

[14] = qHTS assay to identify small molecule that activate the aryl hydrocarbon receptor (AhR) signaling pathway - cell viability counter screen (AID 743086);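 note: HepG2 liver cells carrying the AhR DRE luciferase reporter; series mostly up to about 70 µM; nearly all actives have a fitted effect of over 45% in size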
Procedure, shortened: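 HepG2-AhR-luc (HG2L7.5c1) cells, 4000/well, were preincubated 5 h at 37C, exposed to compound in qHTS format for 24 hr at 37C, then given CellTiter-Fluor for 30 min; viability was read as fluorescence in the reporter wells.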

[15] = target: Peroxisome proliferator-activated receptor gamma (Homo sapiens) (UniProt P37231); test: qHTS assay to identify small molecule agonists of the peroxisome proliferator-activated receptor gamma (PPARg) signaling pathway (AID 743094; active = well fitted activation curve with a large enough effect in the signal ratio in the repeat runs, not every such curve was filed as active; the % refers to the signal ratio)
Procedure, shortened: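 Quantitative HTS agonist mode: stable HEK293H line with UAS-beta-lactamase reporter under PPARg control, 17 h compound exposure at 37C, fluorescence after 1 h FRET substrate loading at room temperature.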
% is set by controls: 0 for no effect and ±100 for the full control effect.

Sequence of Aromatase (Homo sapiens) (P11511 whole entry, looked up): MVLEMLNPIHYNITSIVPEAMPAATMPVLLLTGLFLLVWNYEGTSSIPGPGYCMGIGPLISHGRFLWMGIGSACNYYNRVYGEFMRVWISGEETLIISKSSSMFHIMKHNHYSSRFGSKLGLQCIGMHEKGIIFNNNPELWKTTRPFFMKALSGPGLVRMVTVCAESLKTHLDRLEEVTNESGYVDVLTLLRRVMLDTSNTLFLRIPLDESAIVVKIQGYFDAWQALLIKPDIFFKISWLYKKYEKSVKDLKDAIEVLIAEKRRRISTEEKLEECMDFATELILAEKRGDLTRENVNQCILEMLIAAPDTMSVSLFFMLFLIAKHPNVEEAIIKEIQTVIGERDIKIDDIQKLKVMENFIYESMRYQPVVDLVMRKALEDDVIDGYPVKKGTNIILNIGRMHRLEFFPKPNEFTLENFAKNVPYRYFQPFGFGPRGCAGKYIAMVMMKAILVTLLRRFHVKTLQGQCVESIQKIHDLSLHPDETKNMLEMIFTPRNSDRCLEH
Sequence of Aryl hydrocarbon receptor (Homo sapiens) (P35869 whole entry, looked up): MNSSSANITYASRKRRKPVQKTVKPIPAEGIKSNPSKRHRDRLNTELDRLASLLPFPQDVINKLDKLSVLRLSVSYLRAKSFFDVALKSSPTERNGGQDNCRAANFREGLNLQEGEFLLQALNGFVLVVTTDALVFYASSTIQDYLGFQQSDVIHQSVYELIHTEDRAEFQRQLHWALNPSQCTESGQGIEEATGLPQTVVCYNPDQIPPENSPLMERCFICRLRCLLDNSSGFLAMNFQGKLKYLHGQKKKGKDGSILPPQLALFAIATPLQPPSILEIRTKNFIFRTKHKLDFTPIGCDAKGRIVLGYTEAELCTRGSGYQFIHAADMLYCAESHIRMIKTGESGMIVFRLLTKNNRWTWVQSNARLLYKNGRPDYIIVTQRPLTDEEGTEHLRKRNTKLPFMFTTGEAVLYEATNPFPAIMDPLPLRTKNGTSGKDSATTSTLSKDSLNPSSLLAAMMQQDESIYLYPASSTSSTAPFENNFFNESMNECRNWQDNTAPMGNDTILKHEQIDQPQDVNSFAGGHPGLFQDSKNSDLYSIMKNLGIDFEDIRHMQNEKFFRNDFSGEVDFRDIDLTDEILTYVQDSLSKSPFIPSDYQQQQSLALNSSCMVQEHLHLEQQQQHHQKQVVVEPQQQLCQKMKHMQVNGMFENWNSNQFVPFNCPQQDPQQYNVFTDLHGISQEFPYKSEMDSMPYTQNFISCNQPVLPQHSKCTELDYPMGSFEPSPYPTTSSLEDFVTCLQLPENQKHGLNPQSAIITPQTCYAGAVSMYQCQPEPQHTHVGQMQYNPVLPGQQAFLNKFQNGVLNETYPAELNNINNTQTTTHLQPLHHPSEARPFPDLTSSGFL
Sequence of Peroxisome proliferator-activated receptor gamma (Homo sapiens) (P37231 whole entry, looked up): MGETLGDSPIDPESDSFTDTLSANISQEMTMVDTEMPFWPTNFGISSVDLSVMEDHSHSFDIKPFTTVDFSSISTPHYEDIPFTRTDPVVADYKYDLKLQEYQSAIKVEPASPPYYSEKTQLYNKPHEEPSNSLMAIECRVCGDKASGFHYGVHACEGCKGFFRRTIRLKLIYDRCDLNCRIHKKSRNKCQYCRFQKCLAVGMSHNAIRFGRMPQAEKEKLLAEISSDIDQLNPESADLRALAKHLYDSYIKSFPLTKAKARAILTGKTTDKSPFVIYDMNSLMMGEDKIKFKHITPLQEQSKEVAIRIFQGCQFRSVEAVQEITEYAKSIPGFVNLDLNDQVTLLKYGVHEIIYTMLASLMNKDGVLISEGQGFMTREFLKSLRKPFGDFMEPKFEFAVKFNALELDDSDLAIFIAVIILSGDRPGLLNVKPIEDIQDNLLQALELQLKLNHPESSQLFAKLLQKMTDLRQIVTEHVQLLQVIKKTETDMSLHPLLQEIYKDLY

CCN[C@@H]1C[C@H](N)[C@@H](OC2OC(CN)=CCC2N)[C@H](O)[C@H]1O[C@H]1OC[C@](C)(O)[C@H](NC)[C@H]1O (stereo not given in full)
inactive: Potency [1] | Potency [2] | outcome [3] | Potency [4] | outcome [5] | outcome (Aromatase (Homo sapiens)) | Potency [6] | Potency [7] | ratio activity, negative = inhibition [8] -0.0427% [at 0.55 µM] | activity change, negative = cytotoxicity [9] -4.19% [at 0.55 µM] | activation [10] -10.7% [at 0.756 µM] | viability change, negative = cytotoxic [11] -2.08% [at 0.756 µM] | activity change, negative = cytotoxicity [12] 9.84% [at 0.55 µM] | activation [13] -1.49% [at 0.55 µM]

CN(C)[C@@H]1C(=O)C(C(=O)NCN2CCCC2)=C(O)[C@@]2(O)C(=O)C3=C(O)c4c(O)cccc4[C@@](C)(O)C3C[C@@H]12 (stereo not given in full)
inactive: Potency [1] | Potency [2] | outcome [3] | Potency [4] | outcome [5] | outcome (Aromatase (Homo sapiens)) | Potency [6] | Potency [14] | Potency [15] | Potency [8] | outcome [9] | Potency [10] | outcome [11] | outcome [12] | outcome [13]

CC[N+](CC)(CC)CCOc1cccc(OCC[N+](CC)(CC)CC)c1OCC[N+](CC)(CC)CC
inactive: Potency [1] | Potency [2] | outcome [3] | Potency [4] | outcome [5] | outcome (Aromatase (Homo sapiens)) | Potency [6] | Potency [14] | outcome [9] | Potency [10] | outcome [11] | outcome [12] | outcome [13]

CN1CCN(c2cc3c(nn2)Oc2ccccc2N3C)CC1
inactive: Potency [1] | Potency [2] | outcome [3] | Potency [4] | outcome [5] | outcome (Aromatase (Homo sapiens)) | Potency [6] | Potency [14] | Potency [15] | outcome [9] | Potency [10] | outcome [11] | outcome [12]

CC1(C)[C@@H]2CC[C@@]1(C)[C@H](O)C2
inactive: Potency [1] | Potency [2] | outcome [3] | Potency [4] | outcome [5] | outcome (Aromatase (Homo sapiens)) | Potency [6] | Potency [7] | Potency [14] | outcome [9] | Potency [10] | outcome [11] | outcome [12] | outcome [13]

CCN(C=O)CC
inactive: Potency [1] | Potency [2] | outcome [3] | Potency [4] | outcome [5] | Potency [14] | outcome [9] | outcome [11] | outcome [12] | outcome [13]

CCCn1cc[n+](C)c1C
inactive: Potency [1] | Potency [2] | outcome [3] | Potency [4] | outcome [5] | outcome (Aromatase (Homo sapiens)) | Potency [6] | Potency [14] | outcome [9] | outcome [11] | outcome [12] | outcome [13]

COc1c(N2CCNC(C)C2)c(F)cc2c(=O)c(C(=O)O)cn(C3CC3)c12 (stereo not given)
inactive: Potency [1] | Potency [2] | outcome [3] | Potency [4] | outcome [5] | outcome (Aromatase (Homo sapiens)) | Potency [6] | Potency [7] | Potency [15] | Potency [8] | outcome [9] | Potency [10] | outcome [11] | outcome [12] | outcome [13]

C[N+](C)(CCOc1ccccc1)Cc1cccs1
inactive: Potency [1] | Potency [2] | outcome [3] | Potency [4] | outcome [5] | outcome (Aromatase (Homo sapiens)) | Potency [6] | Potency [7] | Potency [14] | outcome [9] | Potency [10] | outcome [11] | outcome [12] | outcome [13]

O=C(O)CNC(=O)c1ccccc1
inactive: Potency [1] | Potency [2] | outcome [3] | Potency [4] | outcome [5] | outcome (Aromatase (Homo sapiens)) | Potency [6] | Potency [7] | Potency [15] | outcome [9] | Potency [10] | outcome [11] | outcome [12] | outcome [13]

NS(=O)(=O)Cc1noc2ccccc12
inactive: Potency [1] | Potency [2] | outcome [3] | Potency [4] | outcome [5] | outcome (Aromatase (Homo sapiens)) | Potency [6] | Potency [7] | Potency [8] | outcome [9] | Potency [10] | outcome [11] | outcome [12] | outcome [13]

CC[N+](C)(CC)CCOC(=O)C1c2ccccc2Oc2ccccc21
inactive: Potency [1] | Potency [2] | outcome [3] | Potency [4] | outcome [5] | outcome (Aromatase (Homo sapiens)) | Potency [6] | Potency [7] | Potency [15] | Potency [8] | outcome [9] | Potency [10] | outcome [11] | outcome [12]

CCCCCCC#CC(=O)OC
inactive: Potency [1] | Potency [2] | outcome [3] | Potency [4] | outcome [5] | outcome (Aromatase (Homo sapiens)) | Potency [6] | Potency [7] | Potency [14] | Potency [8] | outcome [9] | outcome [12] | outcome [13]

COC(=O)C1=C(C)NC(C)=C(C(=O)OC(C)C)C1c1cccc2nonc12 (stereo not given)
inactive: Potency [1] | Potency [2] | outcome [3] | Potency [4] | outcome [5] | outcome (Aromatase (Homo sapiens)) | Potency [6] | Potency [14] | Potency [8] | outcome [9] | Potency [10] | outcome [11] | outcome [12] | outcome [13]

[Ca+2]
inactive: Potency [1] | Potency [2] | outcome [3] | Potency [4] | outcome [5] | outcome (Aromatase (Homo sapiens)) | Potency [6] | Potency [14] | Potency [8] | outcome [9] | outcome [11] | outcome [12] | outcome [13]

CC(C)C[C@@H](N)C(=O)O
inactive: Potency [1] | Potency [2] | outcome [3] | Potency [4] | outcome [5] | outcome (Aromatase (Homo sapiens)) | Potency [6] | Potency [14] | Potency [15] | Potency [10] | outcome [11] | outcome [12] | outcome [13]
